Results: PubChem BioAssay AID1159580 (chemical genetic matrix, 2015)
Where “and” joins values, the source holds several entries; their conditions need not be identical. Identical values can stand only once. Screen size: about 5,500 compounds; about 2,000 (36%) were called active. About 18% were inconclusive and are not listed. No stated cut-off is given here; in the data, active means normalized growth mostly below about 0.91 (no sharp cut-off); inconclusive means no clear call, values can overlap the other calls; inactive means mostly above about 0.92. Some of the results follow.

Assay: chemical genetic growth profiling, strain panel (AID 1159580);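 further: tested at 20 µM; growth read once vehicle control cultures reached saturation at 30 °C; 1 = growth at the plate median or of vehicle wells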
Details: S. cerevisiae deletion strains, growth OD

Measured: normalized growth

CCN1C[C@@]2(COC)C3[C@@H](OC)[C@H]4[C@@H]1[C@]3(C(OC)C[C@H]2O)C1C[C@@]2(O)[C@H](OC(=O)c3ccccc3)C1[C@]4(OC(C)=O)[C@@H](O)[C@@H]2OC (stereo partly drawn)
inactive: locus YAL021C, strain ccr4, stronger effect = lower value 1.03 | locus YAL026C, strain drs2, stronger effect = lower value 1.02 | locus YAL030W, strain snc1, stronger effect = lower value 1 | locus YBL061C, strain skt5, stronger effect = lower value 1 | locus YBR009C, strain hhf1, stronger effect = lower value 1.06 | locus YBR021W, strain FUR4, stronger effect = lower value 0.985 | locus YBR023C, strain chs3, stronger effect = lower value 1.01 | locus YBR171W, strain sec66, stronger effect = lower value 1.01 | locus YBR229C, strain ROT2, stronger effect = lower value 1.02 | locus YBR231C, strain swc5, stronger effect = lower value 0.995 | locus YBR279W, strain paf1, stronger effect = lower value 1.02 | locus YCL011C, strain gbp2, stronger effect = lower value 1.02 | locus YCL016C, strain dcc1, stronger effect = lower value 0.999 | locus YCL029C, strain bik1, stronger effect = lower value 1.03 | locus YCL061C, strain MRC1, stronger effect = lower value 1 | locus YCL069W, strain vba3, stronger effect = lower value 1 | locus YCR088W, strain abp1, stronger effect = lower value 1 | locus YDL005C, strain med2, stronger effect = lower value 1.01 | locus YDL035C, strain GPR1, stronger effect = lower value 1.03 | locus YDL040C, strain nat1, stronger effect = lower value 1 | locus YDL074C, strain BRE1, stronger effect = lower value 1.03 | locus YDL101C, strain DUN1, stronger effect = lower value 1.02 | locus YDL185W, strain tfp1, stronger effect = lower value 1.04 | locus YDL192W, strain arf1, stronger effect = lower value 1.03 | locus YDR001C, strain nth1, stronger effect = lower value 1.01 | locus YDR069C, strain doa4, stronger effect = lower value 0.985 | locus YDR101C, strain arx1, stronger effect = lower value 1.03 | locus YDR137W, strain rgp1, stronger effect = lower value 1.02 | locus YDR150W, strain NUM1, stronger effect = lower value 1.02 | locus YDR159W, strain sac3, stronger effect = lower value 0.978 | locus YDR162C, strain NBP2, stronger effect = lower value 1.05 | locus YDR195W, strain ref2 0.97 | locus YDR297W, strain sur2, stronger effect = lower value 1.04 | locus YDR318W, strain mcm21, stronger effect = lower value 1.03 | locus YDR334W, strain swr1, stronger effect = lower value 1.02 | locus YDR335W, strain msn5, stronger effect = lower value 1.01 | locus YDR388W, stronger effect = lower value 1.03 | locus YDR392W, strain spt3, stronger effect = lower value 0.907 | locus YDR502C, strain sam2, stronger effect = lower value 1.03 | locus YEL003W, strain gim4, stronger effect = lower value 1.02 | locus YEL037C, strain rad23, stronger effect = lower value 1.01 | locus YEL061C, strain CIN8 (second series), stronger effect = lower value 1.01 | locus YEL061C, strain CIN8, stronger effect = lower value 1.02 | locus YER015W, strain faa2, stronger effect = lower value 1.01 | locus YER016W, strain bim1, stronger effect = lower value 1 | locus YER110C, stronger effect = lower value 1.04 | locus YER111C, strain swi4, stronger effect = lower value 1.01 | locus YER155C, strain BEM2 (second series), stronger effect = lower value 0.973 | locus YER155C, strain BEM2, stronger effect = lower value 1 | locus YER167W, strain BCK2, stronger effect = lower value 1.03 | locus YFR010W, strain ubp6, stronger effect = lower value 1.01 | locus YGL078C, strain dbp3, stronger effect = lower value 1.03 | locus YGL086W, strain mad1, stronger effect = lower value 1.02 | locus YGL167C, strain pmr1, stronger effect = lower value 0.998 | locus YGL173C, strain kem1, stronger effect = lower value 1.02 | locus YGL227W, strain vid30, stronger effect = lower value 1.01 | locus YGL240W, strain doc1, stronger effect = lower value 0.987 | locus YGL248W, strain PDE1, stronger effect = lower value 1.02 | locus YGL253W, strain hxk2, stronger effect = lower value 1.01 | locus YGR135W, strain pre9, stronger effect = lower value 1.03 | locus YGR252W, strain gcn5, stronger effect = lower value 1.01 | locus YHR013C, strain ard1, stronger effect = lower value 0.995 | locus YHR027C, strain rpn1, stronger effect = lower value 1.01 | locus YHR030C, strain SLT2, stronger effect = lower value 1.02 and 0.957 | locus YHR079C, strain IRE1 (second series), stronger effect = lower value 1.03 | locus YHR079C, strain IRE1, stronger effect = lower value 0.967 | locus YHR094C, strain hxt1, stronger effect = lower value 1.03 | locus YHR129C, strain ARP1, stronger effect = lower value 1.02 | locus YHR142W, strain chs7, stronger effect = lower value 1.03 | locus YHR200W, strain rpn10, stronger effect = lower value 1.04 | locus YIL066C, strain RNR3, stronger effect = lower value 1.04 | locus YIL073C, strain SPO22, stronger effect = lower value 1.13 | locus YIL125W, strain kgd1, stronger effect = lower value 1.03 | locus YIR030C, strain dcg1, stronger effect = lower value 1.03 | locus YJL092W, strain hpr5, stronger effect = lower value 1 | locus YJL095W, strain BCK1 (second series), stronger effect = lower value 1.02 | locus YJL095W, strain BCK1, stronger effect = lower value 1.04 and 1 | locus YJL115W, strain asf1, stronger effect = lower value 1.01 | locus YJL129C, strain trk1, stronger effect = lower value 1.01 | locus YJL134W, strain LCB3, stronger effect = lower value 1.01 | locus YJL154C, strain vps35, stronger effect = lower value 1 | locus YJL164C, strain tpk1, stronger effect = lower value 1.02 | locus YJL166W, strain qcr8, stronger effect = lower value 0.989 | locus YJL168C, strain set2, stronger effect = lower value 1.03 | locus YJL187C, strain SWE1 (second series), stronger effect = lower value 1.04 | locus YJL187C, strain SWE1, stronger effect = lower value 1.03 | locus YJR043C, strain POL32, stronger effect = lower value 1.03 | locus YJR066W, strain TOR1, stronger effect = lower value 0.975 | locus YKL009W, strain mrt4, stronger effect = lower value 1.05 | locus YKL068W, stronger effect = lower value 1.05 | locus YKL085W, strain MDH1 (second series), stronger effect = lower value 1.03 | locus YKL085W, strain MDH1, stronger effect = lower value 1.03 | locus YKL160W, strain elf1, stronger effect = lower value 0.963 | locus YKR001C, strain vps1, stronger effect = lower value 1.01 | locus YKR026C, strain gcn3, stronger effect = lower value 1.01 | locus YKR091W, strain srl3, stronger effect = lower value 1.01 | locus YLL001W, strain dnm1, stronger effect = lower value 0.992 | locus YLL026W, stronger effect = lower value 1 | locus YLL041C, strain sdh2, stronger effect = lower value 1.01 | locus YLR027C, strain aat2, stronger effect = lower value 1 | locus YLR039C, strain RIC1, stronger effect = lower value 1.09 | locus YLR058C, strain SHM2, stronger effect = lower value 1.03 | locus YLR102C, strain apc9, stronger effect = lower value 1.03 | locus YLR113W, strain HOG1, stronger effect = lower value 0.94 | locus YLR221C, strain rsa3, stronger effect = lower value 0.999 | locus YLR258W, strain gsy2, stronger effect = lower value 1.01 | locus YLR262C, strain YPT6 (second series), stronger effect = lower value 0.994 | locus YLR262C, strain YPT6, stronger effect = lower value 1.13 | locus YLR268W, strain sec22, stronger effect = lower value 1.02 | locus YLR320W, strain mms22, stronger effect = lower value 0.991 | locus YLR330W, strain CHS5, stronger effect = lower value 1.02 | locus YLR342W, strain FKS1 (second series), stronger effect = lower value 1.02 | locus YLR342W, strain FKS1, stronger effect = lower value 1.01 | locus YLR357W, strain rsc2, stronger effect = lower value 1.01 | locus YLR370C, strain arc18, stronger effect = lower value 1.02 | locus YLR371W, strain rom2, stronger effect = lower value 1.02 | locus YLR384C, strain iki3, stronger effect = lower value 1.01 | locus YLR418C, strain cdc73, stronger effect = lower value 1.04 | locus YML016C, strain PPZ1, stronger effect = lower value 1.02 | locus YML032C, strain rad52, stronger effect = lower value 1.02 | locus YML120C, strain ndi1, stronger effect = lower value 1.01 | locus YML124C, strain tub3, stronger effect = lower value 1.04 | locus YMR058W, strain fet3, stronger effect = lower value 1.01 | locus YMR078C, strain ctf18, stronger effect = lower value 1.06 | locus YMR125W, strain sto1, stronger effect = lower value 0.973 | locus YMR129W, stronger effect = lower value 1.01 | locus YMR205C, strain PFK2, stronger effect = lower value 0.966 | locus YMR223W, strain ubp8, stronger effect = lower value 1.02 | locus YMR231W, strain pep5, stronger effect = lower value 1.01 | locus YMR307W, strain GAS1, stronger effect = lower value 1.01 | locus YNL067W, strain RPL9B, stronger effect = lower value 1.04 | locus YNL071W, strain lat1, stronger effect = lower value 1 | locus YNL128W, strain TEP1, stronger effect = lower value 1.02 | locus YNL183C, strain NPR1, stronger effect = lower value 0.937 | locus YNL209W, strain ssb2, stronger effect = lower value 1.01 | locus YNL233W, strain BNI4, stronger effect = lower value 1.03 | locus YNL248C, strain rpa49, stronger effect = lower value 0.953 | locus YNL250W, strain rad50, stronger effect = lower value 1.04 | locus YNL271C, strain bni1, stronger effect = lower value 1.04 | locus YNL298W, strain CLA4, stronger effect = lower value 1.05 | locus YNL307C, strain MCK1, stronger effect = lower value 1.05 | locus YNL322C, strain KRE1 (second series), stronger effect = lower value 0.998 | locus YNR049C, strain mso1, stronger effect = lower value 1.01 | locus YNR052C, strain pop2, stronger effect = lower value 1.02 | locus YOL012C, strain htz1 1.37 | locus YOL147C, strain pex11, stronger effect = lower value 1.02 | locus YOR001W, strain rrp6, stronger effect = lower value 1 | locus YOR061W, strain CKA2, stronger effect = lower value 1.02 | locus YOR069W, strain VPS5, stronger effect = lower value 1.01 | locus YOR070C, strain gyp1, stronger effect = lower value 1.01 | locus YOR080W, strain dia2, stronger effect = lower value 0.998 | locus YOR083W, strain WHI5, stronger effect = lower value 0.968 | locus YOR106W, strain vam3, stronger effect = lower value 0.988 | locus YOR136W, strain idh2, stronger effect = lower value 1.04 | locus YOR144C, strain elg1, stronger effect = lower value 1.01 | locus YOR184W, strain ser1, stronger effect = lower value 1.02 | locus YOR231W, strain MKK1, stronger effect = lower value 0.966 | locus YOR265W, strain rbl2, stronger effect = lower value 0.999 | locus YOR270C, strain vph1, stronger effect = lower value 0.981 | locus YOR290C, strain snf2, stronger effect = lower value 1 | locus YOR316C, strain cot1, stronger effect = lower value 1.04 | locus YPL051W, strain arl3, stronger effect = lower value 0.988 | locus YPL055C, strain LGE1, stronger effect = lower value 1.05 | locus YPL078C, strain atp4, stronger effect = lower value 0.958 | locus YPL106C, strain sse1, stronger effect = lower value 1 | locus YPL240C, strain hsp82, stronger effect = lower value 1.01 | locus YPL241C, strain CIN2, stronger effect = lower value 1.02 | locus YPL256C, strain CLN2, stronger effect = lower value 0.986 | locus YPR119W, strain clb2, stronger effect = lower value 1.03 | locus YPR141C, strain kar3, stronger effect = lower value 1.03 | locus YPR163C, strain tif3, stronger effect = lower value 1.01 | locus YPR167C, strain met16, stronger effect = lower value 1.04 | strain wtn01, stronger effect = lower value 1.03
